Data reported in the supplement of paper PMC10849652.
Targets with a hit are over-represented here; the source holds about 7,900 in all. About 0.6% of all pairs of compound and target were hits.

What was measured:
Assay in all cases: log2 fold change, soluble protein after heating vs DMSO (PISA); higher = thermal stabilisation; K562 cells, 10 uM, 30 min; active = over 0.2 and 3.5 SD of the protein, either way, in both replicates (recomputed)
erlotinib = compound: C#Cc1cccc(Nc2ncnc3cc(OCCOC)c(OCCOC)cc23)c1 [erlotinib]
Outline: (§1)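 For each measurement, 10 μM compound was applied for 30 min to K562 cells at 2×10^6 cells/mL. Aliquots were heated for 3 min across 48°C-58°C, pooled, and extracted in PBS with 0.5% NP-40 at 4°C; the supernatant after 21,000xg for 90 min was soluble protein. This was quantified by TMTpro 16plex LC-MS/MS with channel sums equalised, and thermal stability was reported relative to control samples from duplicates, on a log2 fold-change scale.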

[1] = compound: C/C(=N\NC(=O)C1=CC(=CC=C1)S(=O)(=O)N2CCOCC2)/C3=C(C=CC(=C3)Cl)O
Outline: as §1

[2] = compound: C1=CC(=C(C=C1Cl)C2=NC3=NC=CN=C3C(=N2)NC4=CC=NC=C4)F
Outline: as §1

[3] = compound: C1=CC(=CC=C1C2=NC3=C(N2)C=C(C=C3)C(=O)N)OC4=CC=C(C=C4)Cl
Outline: as §1

[4] = compound: C1=CC2=C(C=CC(=C2)/C=C\3/C(=O)NC(=NCC4=CC=CS4)S3)N=C1
Outline: as §1

[5] = compound: C1=CC2=NC=CN=C2C=C1/C=C/3\C(=O)NC(=O)S3
Outline: as §1

[6] = compound: C1=CC=C(C=C1)C2=NC(=C(N2)C3=CC=NC=C3)C4=CC(=C(C=C4)Cl)O
Outline: as §1

[7] = compound: C1=CC=C2C(=C1)C3=NNC4=CC=CC(=C43)C2=O
Outline: as §1

[8] = compound: C1CCN(C1)C(=O)NC2=CC=CC(=C2)NC3=NC=C(C(=N3)NCCC4=CN=CN4)Br
Outline: as §1

[9] = compound: C1CN(CCC1(CC2=CC=C(C=C2)Cl)N)C3=NC=NC4=C3C=CN4
Outline: as §1

Measured: log2 fold change

GLUD2 (UniProt P49448)
inactive: erlotinib 0.009 | [1] -0.028 | [2] 0.028 | [3] 0.036 | [4] 0.003 | [5] -0.011 | [6] 0.03 | [7] 0.027 | [8] -0.005 | [9] -0.009

GLS isoform 3 (UniProt O94925)
inactive: erlotinib 0.09 | [1] 0.156 | [2] -0.041 | [3] -0.094 | [4] 0.027 | [5] 0.004 | [6] 0 | [7] -0.082 | [8] -0.11 | [9] -0.12

GID4 (UniProt Q8IVV7)
UniProt Q8IVV7, sequence (Q8IVV7 whole entry, looked up): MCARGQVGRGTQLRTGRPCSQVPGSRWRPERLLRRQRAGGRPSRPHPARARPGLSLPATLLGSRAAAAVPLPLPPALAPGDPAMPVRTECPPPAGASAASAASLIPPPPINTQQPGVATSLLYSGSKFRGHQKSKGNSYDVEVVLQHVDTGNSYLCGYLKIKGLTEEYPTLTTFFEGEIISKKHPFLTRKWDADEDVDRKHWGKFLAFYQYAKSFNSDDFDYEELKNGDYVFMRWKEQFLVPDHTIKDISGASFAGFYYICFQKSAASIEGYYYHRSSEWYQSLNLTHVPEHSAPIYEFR
inactive: erlotinib -0.033 | [1] 0.017 | [2] 0.005 | [3] 0.028 | [4] -0.046 | [5] 0.003 | [6] -0.072 | [7] -0.018 | [8] 0.042 | [9] -0.005

GPD1 (UniProt P21695)
UniProt P21695, sequence (P21695 whole entry, looked up): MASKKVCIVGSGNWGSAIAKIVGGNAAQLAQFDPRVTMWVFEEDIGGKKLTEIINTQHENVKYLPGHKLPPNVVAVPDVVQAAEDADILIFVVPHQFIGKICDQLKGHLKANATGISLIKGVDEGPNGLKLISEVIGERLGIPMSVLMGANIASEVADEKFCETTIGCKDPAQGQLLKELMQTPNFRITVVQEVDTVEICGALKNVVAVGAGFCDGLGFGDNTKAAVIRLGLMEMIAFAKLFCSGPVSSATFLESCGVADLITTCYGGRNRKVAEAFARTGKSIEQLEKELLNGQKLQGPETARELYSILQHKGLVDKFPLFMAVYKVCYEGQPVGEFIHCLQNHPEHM
inactive: erlotinib 0.55 | [1] -0.084 | [2] -0.075 | [3] -0.305 | [4] 0.129 | [5] -0.149 | [6] -0.003 | [7] -0.047 | [8] -0.043 | [9] 0.032

GNB2 (UniProt P62879)
inactive: erlotinib 0.003 | [1] 0.079 | [2] -0.04 | [3] 0.051 | [4] -0.016 | [5] 0.007 | [6] -0.003 | [7] 0.008 | [8] -0.057 | [9] -0.002

HIP1R (UniProt O75146)
inactive: erlotinib 0.017 | [1] 0.034 | [2] 0.024 | [3] 0.005 | [4] 0.054 | [5] 0.013 | [6] 0.018 | [7] 0.033 | [8] -0.004 | [9] -0.005

GLB1 (UniProt P16278)
UniProt P16278, sequence (P16278 whole entry, looked up): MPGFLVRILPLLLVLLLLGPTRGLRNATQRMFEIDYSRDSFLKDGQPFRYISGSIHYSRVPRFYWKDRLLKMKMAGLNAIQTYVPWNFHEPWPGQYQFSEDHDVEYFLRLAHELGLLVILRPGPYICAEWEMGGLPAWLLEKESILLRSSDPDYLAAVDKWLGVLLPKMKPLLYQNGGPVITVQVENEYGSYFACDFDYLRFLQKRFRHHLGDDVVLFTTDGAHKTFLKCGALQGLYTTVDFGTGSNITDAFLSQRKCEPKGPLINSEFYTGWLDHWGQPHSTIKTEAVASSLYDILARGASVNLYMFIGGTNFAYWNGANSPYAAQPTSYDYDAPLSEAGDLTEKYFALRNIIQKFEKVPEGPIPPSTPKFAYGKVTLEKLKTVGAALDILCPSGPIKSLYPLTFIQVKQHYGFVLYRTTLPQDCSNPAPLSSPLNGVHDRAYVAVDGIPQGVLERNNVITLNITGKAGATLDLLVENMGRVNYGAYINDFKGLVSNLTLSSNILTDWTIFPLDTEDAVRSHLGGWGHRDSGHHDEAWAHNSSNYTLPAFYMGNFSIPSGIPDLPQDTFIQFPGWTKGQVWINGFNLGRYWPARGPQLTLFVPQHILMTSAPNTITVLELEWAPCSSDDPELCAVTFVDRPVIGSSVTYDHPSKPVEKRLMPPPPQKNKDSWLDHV
inactive: erlotinib -0.082 | [1] 0.038 | [2] 0 | [3] -0.006 | [4] 0.018 | [5] -0.028 | [6] 0.013 | [7] -0.011 | [8] 0.017 | [9] -0.009

HEXA (UniProt P06865)
UniProt P06865, sequence (P06865 whole entry, looked up): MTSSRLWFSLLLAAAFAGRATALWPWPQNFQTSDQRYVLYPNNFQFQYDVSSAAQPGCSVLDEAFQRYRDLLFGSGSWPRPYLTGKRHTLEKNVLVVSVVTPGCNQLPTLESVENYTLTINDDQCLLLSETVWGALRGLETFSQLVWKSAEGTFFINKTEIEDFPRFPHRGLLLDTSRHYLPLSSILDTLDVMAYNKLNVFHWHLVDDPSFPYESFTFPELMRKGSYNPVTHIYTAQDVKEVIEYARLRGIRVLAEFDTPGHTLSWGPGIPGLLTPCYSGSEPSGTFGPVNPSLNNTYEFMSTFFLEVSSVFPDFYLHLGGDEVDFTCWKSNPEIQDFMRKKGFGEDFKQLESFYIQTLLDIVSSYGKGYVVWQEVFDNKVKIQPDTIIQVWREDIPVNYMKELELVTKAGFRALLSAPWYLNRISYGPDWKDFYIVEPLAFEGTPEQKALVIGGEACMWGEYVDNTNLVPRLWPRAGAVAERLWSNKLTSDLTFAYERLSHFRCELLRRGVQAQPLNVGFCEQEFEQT
inactive: erlotinib 0.012 | [1] -0.012 | [2] 0.013 | [3] 0.007 | [4] 0.024 | [5] 0.004 | [6] -0.003 | [7] -0.023 | [8] 0.01 | [9] 0.007

FDPS (UniProt P14324)
UniProt P14324, sequence (P14324 whole entry, looked up): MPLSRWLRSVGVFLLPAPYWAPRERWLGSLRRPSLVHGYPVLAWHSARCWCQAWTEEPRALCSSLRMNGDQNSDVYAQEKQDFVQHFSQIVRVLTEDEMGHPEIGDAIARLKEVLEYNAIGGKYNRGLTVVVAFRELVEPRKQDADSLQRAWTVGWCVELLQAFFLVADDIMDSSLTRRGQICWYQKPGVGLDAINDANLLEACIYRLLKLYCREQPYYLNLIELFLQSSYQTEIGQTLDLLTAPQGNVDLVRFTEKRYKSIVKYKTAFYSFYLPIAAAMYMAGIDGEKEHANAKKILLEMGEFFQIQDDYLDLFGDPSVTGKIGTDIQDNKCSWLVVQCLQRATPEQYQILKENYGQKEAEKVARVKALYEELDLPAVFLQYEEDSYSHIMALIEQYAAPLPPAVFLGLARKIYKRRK
inactive: erlotinib 0.18 | [1] 0.174 | [2] -0.022 | [3] 0.067 | [4] 0.3 | [5] -0.026 | [6] 0.06 | [7] 0.186 | [8] 0.006 | [9] -0.309

HADHA (UniProt P40939)
inactive: erlotinib -0.085 | [1] 0.122 | [2] 0.044 | [3] -0.18 | [4] 0.042 | [5] 0.02 | [6] 0.07 | [7] 0.271 | [8] -0.214 | [9] 0.171

GBE1 (UniProt Q04446)
UniProt Q04446, sequence (Q04446 whole entry, looked up): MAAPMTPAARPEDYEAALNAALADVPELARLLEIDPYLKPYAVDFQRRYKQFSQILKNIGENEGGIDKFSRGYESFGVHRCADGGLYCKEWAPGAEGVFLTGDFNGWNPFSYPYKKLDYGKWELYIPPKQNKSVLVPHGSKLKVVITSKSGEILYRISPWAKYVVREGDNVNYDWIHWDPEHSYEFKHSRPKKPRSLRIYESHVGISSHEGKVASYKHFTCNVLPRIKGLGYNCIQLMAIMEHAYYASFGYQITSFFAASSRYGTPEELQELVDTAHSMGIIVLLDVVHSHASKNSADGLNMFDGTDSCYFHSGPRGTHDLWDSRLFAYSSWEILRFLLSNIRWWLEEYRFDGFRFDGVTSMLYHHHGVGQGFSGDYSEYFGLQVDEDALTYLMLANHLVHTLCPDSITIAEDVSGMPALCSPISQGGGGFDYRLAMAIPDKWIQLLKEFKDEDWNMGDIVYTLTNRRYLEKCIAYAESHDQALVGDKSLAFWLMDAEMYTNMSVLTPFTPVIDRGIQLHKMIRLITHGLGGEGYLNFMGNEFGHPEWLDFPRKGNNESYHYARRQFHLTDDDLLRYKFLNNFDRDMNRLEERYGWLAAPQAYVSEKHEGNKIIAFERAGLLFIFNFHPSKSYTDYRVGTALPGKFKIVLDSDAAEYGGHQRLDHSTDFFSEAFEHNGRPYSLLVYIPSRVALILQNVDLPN
inactive: erlotinib 0.008 | [1] 0.135 | [2] 0.037 | [3] -0.057 | [4] 0.158 | [5] -0.019 | [6] -0.058 | [7] -0.03 | [8] -0.061 | [9] -0.108

HP1BP3 (UniProt Q5SSJ5)
inactive: erlotinib 0.071 | [1] -0.035 | [2] -0.04 | [3] 0.028 | [4] 0.069 | [5] 0.064 | [6] -0.013 | [7] -0.044 | [8] 0.027 | [9] -0.155

FANCI (UniProt Q9NVI1)
inactive: erlotinib 0.083 | [1] 0.026 | [2] 0.056 | [3] 0.062 | [4] 0.142 | [5] 0.008 | [6] 0.053 | [7] -0.019 | [8] -0.028 | [9] -0.006

GABARAPL2 (UniProt P60520)
inactive: erlotinib 0.065 | [1] 0.013 | [2] 0.021 | [3] -0.02 | [4] 0.072 | [5] 0.016 | [6] 0.077 | [7] 0.008 | [8] -0.027 | [9] -0.021

HIST2H2BF isoform 2 (UniProt Q5QNW6)
inactive: erlotinib 0.013 | [1] -0.161 | [2] -0.433 | [3] 0.046 | [4] 0.048 | [5] 0.223 | [6] -0.057 | [7] -0.083 | [8] 0.191 | [9] -0.373

FECH isoform 2 (UniProt P22830)
inactive: erlotinib 0.191 | [1] -0.179 | [2] 0.349 | [3] 0.206 | [4] 0.162 | [5] 0.048 | [6] 0.429 | [7] 0.135 | [8] 0.172 | [9] 0.046

FDFT1 (UniProt P37268)
inactive: erlotinib 0.126 | [1] -0.026 | [2] -0.01 | [3] 0.037 | [4] 0.209 | [5] 0 | [6] 0.011 | [7] 0.144 | [8] -0.039 | [9] 0.059

HSPA8 (UniProt E9PK54)
inactive: erlotinib -0.008 | [1] 0 | [2] -0.346 | [3] 0.032 | [4] 0 | [5] 0.034 | [6] -0.211 | [7] -0.095 | [8] -0.056 | [9] -0.158

HDGFL2 (UniProt Q7Z4V5)
UniProt Q7Z4V5, sequence (Q7Z4V5 whole entry, looked up): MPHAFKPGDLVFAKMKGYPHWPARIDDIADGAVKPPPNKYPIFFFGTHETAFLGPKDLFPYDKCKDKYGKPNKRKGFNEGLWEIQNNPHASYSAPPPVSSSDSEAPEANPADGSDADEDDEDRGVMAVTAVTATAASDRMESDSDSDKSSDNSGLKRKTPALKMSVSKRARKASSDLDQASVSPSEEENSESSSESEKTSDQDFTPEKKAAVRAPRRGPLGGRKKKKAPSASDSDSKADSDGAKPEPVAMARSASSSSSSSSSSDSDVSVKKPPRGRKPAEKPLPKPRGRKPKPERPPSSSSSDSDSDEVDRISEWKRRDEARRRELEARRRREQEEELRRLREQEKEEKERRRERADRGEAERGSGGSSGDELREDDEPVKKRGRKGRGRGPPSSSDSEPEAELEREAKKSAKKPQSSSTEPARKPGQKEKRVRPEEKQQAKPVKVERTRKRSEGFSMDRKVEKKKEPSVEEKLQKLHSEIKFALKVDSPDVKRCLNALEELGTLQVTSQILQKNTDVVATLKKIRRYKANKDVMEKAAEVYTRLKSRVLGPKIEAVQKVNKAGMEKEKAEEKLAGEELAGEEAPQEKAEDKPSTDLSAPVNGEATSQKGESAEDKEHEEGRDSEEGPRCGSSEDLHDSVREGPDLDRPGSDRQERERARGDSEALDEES
inactive: erlotinib 0.002 | [1] 0.001 | [2] 0.042 | [3] -0.006 | [4] -0.046 | [5] 0.048 | [6] -0.01 | [7] -0.046 | [8] 0.033 | [9] 0.057

GMEB1 (UniProt Q9Y692)
UniProt Q9Y692, sequence (Q9Y692 whole entry, looked up): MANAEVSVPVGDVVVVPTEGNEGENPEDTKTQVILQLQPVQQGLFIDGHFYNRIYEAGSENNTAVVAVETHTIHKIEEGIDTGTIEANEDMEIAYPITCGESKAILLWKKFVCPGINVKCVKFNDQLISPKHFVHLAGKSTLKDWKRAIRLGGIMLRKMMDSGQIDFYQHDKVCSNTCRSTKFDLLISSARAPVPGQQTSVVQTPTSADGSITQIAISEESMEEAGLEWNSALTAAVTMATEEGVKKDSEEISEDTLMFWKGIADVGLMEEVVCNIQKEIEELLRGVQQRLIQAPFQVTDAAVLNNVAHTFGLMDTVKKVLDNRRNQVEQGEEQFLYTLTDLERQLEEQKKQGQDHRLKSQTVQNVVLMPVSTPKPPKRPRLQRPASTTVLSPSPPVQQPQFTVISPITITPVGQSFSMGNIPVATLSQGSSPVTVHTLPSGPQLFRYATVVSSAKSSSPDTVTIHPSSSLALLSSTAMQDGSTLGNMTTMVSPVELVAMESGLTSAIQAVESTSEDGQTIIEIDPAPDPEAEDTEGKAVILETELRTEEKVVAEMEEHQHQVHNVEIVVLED
inactive: erlotinib 0.106 | [1] 0.071 | [2] 0.012 | [3] -0.005 | [4] -0.006 | [5] 0.009 | [6] -0.027 | [7] -0.089 | [8] 0.004 | [9] 0.036

FERMT3 (UniProt Q86UX7)
inactive: erlotinib 0.019 | [1] 0.076 | [2] 0.091 | [3] -0.003 | [4] 0.028 | [5] 0.02 | [6] 0.011 | [7] 0.008 | [8] -0.006 | [9] 0.012

GSK3A (UniProt P49840)
UniProt P49840, sequence (P49840 whole entry, looked up): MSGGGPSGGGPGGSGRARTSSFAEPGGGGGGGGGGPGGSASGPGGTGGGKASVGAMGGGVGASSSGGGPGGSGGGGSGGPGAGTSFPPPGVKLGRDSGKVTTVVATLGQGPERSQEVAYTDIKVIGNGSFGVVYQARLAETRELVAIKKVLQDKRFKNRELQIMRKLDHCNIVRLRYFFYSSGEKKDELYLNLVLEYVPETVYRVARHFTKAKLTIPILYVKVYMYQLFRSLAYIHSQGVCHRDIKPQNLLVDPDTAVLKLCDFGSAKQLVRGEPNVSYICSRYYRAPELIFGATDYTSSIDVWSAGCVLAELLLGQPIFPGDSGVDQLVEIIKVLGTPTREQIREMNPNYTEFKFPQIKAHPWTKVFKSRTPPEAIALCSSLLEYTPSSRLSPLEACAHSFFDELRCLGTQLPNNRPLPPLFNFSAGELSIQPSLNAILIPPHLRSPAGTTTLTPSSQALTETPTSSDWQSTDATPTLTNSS
inactive: erlotinib -0.02 | [1] 0.015 | [2] 0.01 | [3] 0.045 | [4] -0.001 | [5] -0.001 | [6] 0.18 | [7] 0.147 | [8] 0.131 | [9] 0.019

GABARAPL1 isoform 2 (UniProt Q9H0R8)
inactive: erlotinib 0.071 | [1] -0.012 | [2] -0.023 | [3] -0.029 | [4] 0.074 | [5] -0.033 | [6] -0.001 | [7] 0.02 | [8] -0.02 | [9] 0.016

FKBP4 (UniProt Q02790)
inactive: erlotinib -0.04 | [1] 0.07 | [2] 0.055 | [3] -0.042 | [4] 0.017 | [5] 0.007 | [6] 0.036 | [7] 0.047 | [8] 0.016 | [9] -0.033

HNRNPK isoform 2 (UniProt P61978)
inactive: erlotinib 0.042 | [1] 0.019 | [2] -0.003 | [3] 0 | [4] 0.058 | [5] -0.008 | [6] -0.013 | [7] -0.024 | [8] 0.011 | [9] 0.02

GSTM4 (UniProt Q03013)
UniProt Q03013, sequence (Q03013 whole entry, looked up): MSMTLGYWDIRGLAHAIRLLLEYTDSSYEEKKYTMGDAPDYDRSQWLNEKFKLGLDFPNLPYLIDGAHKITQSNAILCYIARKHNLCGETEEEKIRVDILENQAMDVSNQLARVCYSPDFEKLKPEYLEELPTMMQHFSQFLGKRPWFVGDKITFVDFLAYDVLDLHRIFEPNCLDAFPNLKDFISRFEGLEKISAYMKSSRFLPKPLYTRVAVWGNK
inactive: erlotinib 0.084 | [1] -0.029 | [2] 0.217 | [3] -0.002 | [4] -0.038 | [5] 0.268 | [6] -0.031 | [7] -0.128 | [8] 0.018 | [9] 0.062

IGF2BP2 (UniProt Q9Y6M1)
inactive: erlotinib -0.013 | [1] -0.083 | [2] -0.255 | [3] -0.015 | [4] 0.158 | [5] 0.014 | [6] 0.007 | [7] 0.075 | [8] 0.057 | [9] 0.075

GSR (UniProt P00390)
inactive: erlotinib -0.099 | [1] 0.021 | [2] 0.071 | [3] 0.067 | [4] 0.023 | [5] 0.007 | [6] -0.026 | [7] -0.017 | [8] 0.011 | [9] 0.054

GGA2 (UniProt Q9UJY4)
inactive: erlotinib 0.036 | [1] -0.041 | [2] -0.151 | [3] 0.003 | [4] 0.063 | [5] 0.033 | [6] -0.053 | [7] -0.013 | [8] 0.025 | [9] -0.016

FBXO3 (UniProt Q9UK99)
inactive: erlotinib 0.01 | [1] 0.044 | [2] 0.141 | [3] -0.018 | [4] -0.038 | [5] 0.062 | [6] 0.112 | [7] -0.003 | [8] -0.029 | [9] 0.002
